Consider 93 molecules from PubChem BioAssay AID1117267 (The Scripps Research Institute Molecular Screening Center, 2014).

Structures are written as SMILES. Among all 92,000 compounds or so, about 1,200 (1.3%) were called active. Only a selection was taken, and actives are over-represented in it overall. Values without a mark were called inactive.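 The calls were made as follows: active = activation above the mean of all tested compounds plus 3 SD (cut at about 9.5% in these data); inactive = the rest.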

This assay can be described thus: TTR transcription activators in neuroblastoma reporter cells, primary screen, cell-based, luminescence, SH-SY5Y, TTR promoter Gaussia luciferase (AID 1117267).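 Also: cells exposed to compounds for one day before reading; 0% = median of all test compound wells on the plate.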 The conditions noted are these: at 16.7 µM, stronger effect = higher value, 100% = recombinant luciferase protein wells.
Turning to `O=C(CS(=O)(=O)c1ccccc1)Nc1ccc(S(=O)(=O)Nc2ccccn2)cc1`, the activation is 11.2% (active).

`O=C(Cc1ccccc1)Nc1cccc(NC(=O)c2ccccc2)c1`: the activation is -1.17%.

Regarding `CCN(CC)S(=O)(=O)c1ccc(C(=O)N2CCN(C3=NS(=O)(=O)c4ccccc43)CC2)cc1`, the activation is -0.96%.

As to `Cc1ccccc1/[N+]([O-])=C/c1ccncc1`, the activation was 11% (active). With `COc1cccc(C2CC(c3cccs3)=NN2C(=O)CSC2=NCCS2)c1OC` (stereo not drawn), the activation was -2.03%. `COc1ccc2c(CC(=O)OCC(=O)NC(N)=O)coc2c1`: the activation was 1.14%. The same measure for `C/C(CC(=O)Nc1ccc(Cl)cc1)=N\NC(=O)C(=O)NCCO`: -1.14%. In the case of `Cn1cc(CN2CCC(C(O)CCc3ccccc3)CC2)c(-c2ccccc2F)n1` (stereo not drawn), the activation was -1.93%.

In the case of `O=S(=O)(Nc1ccccn1)c1cccc(S(=O)(=O)c2ccc(Cl)cc2)c1`, the activation is 1.15%. The same measure for `CCCCCCNS(=O)(=O)c1ccccc1Br`: -0.76%; for `CCCCCc1ccc(-c2cn(Cc3ccc4ccccc4c3)nn2)cc1`: 10.7% (active). As to `O=c1ccn([C@@H]2O[C@H](CNS(=O)(=O)c3cc4ccccc4s3)[C@@H](O)[C@H]2O)c(=O)[nH]1`, the activation is -0.41%. For the molecule `O=C(NC(=O)c1ccccc1N1CCCCC1)Nc1ccc(Br)cc1`, the activation is 22.9% (active).

`CCOC(=O)N1CCN(S(=O)(=O)c2ccc(-n3cnnn3)cc2)CC1`: the activation was -1.92%. As for `CCOc1ccc(NC(=O)COc2ccc(S(=O)(=O)N3CCCC3)cc2)cc1`, the activation is 11.4% (active). `COC(=O)[C@]12C[C@H](CC(=O)NCc3cccc4ccccc34)C(=O)N(CCc3ccc(OC)c(OC)c3)C1=C[C@H](C1CCCC1)O[C@@H]2C`: the activation was -1.86%. The same measure for `CCOc1ncccc1C(=O)N(C)CC(=O)Nc1ccc(F)cc1`: 4.43%; for `COc1ccccc1N1CCN(Cc2nnnn2CCc2ccccc2)CC1`: -0.88%. For the molecule `O=C(Nc1ccc(C(=O)O)cc1)/C(=C\c1ccccc1)NC(=O)c1ccc(Br)cc1`, the activation was 0.53%. Consider `Cc1c(NS(=O)(=O)c2ccc(NC3CCCC3)c([N+](=O)[O-])c2)c(=O)n(-c2ccccc2)n1C`, for which the activation is 12.5% (active). `CCC(O)C1CCN(Cc2cn(-c3ccc(OC)cc3)nc2-c2cccc(F)c2)CC1` (stereo not drawn): the activation is 2.63%. For `O=C(NNC(=O)c1ccc(-n2cncn2)c([N+](=O)[O-])c1)c1ccccc1`, the activation is -1.38%. As to `Cc1ccc(NC(=O)CN(C)C(=O)COC(=O)c2nccnc2N)cc1`, the activation was -0.56%. In the case of `CC(=O)OCc1cc(=O)n(C)c(=O)n1C`, the activation is 1.42%.

On to `Cc1ccccc1CN1CCCCC(NC(=O)Nc2ccccc2F)C1=O` (stereo not drawn), for which the activation is -2.49%. For `CCOc1ccc(CCN2C(=O)C(=O)N([C@@H](Cc3ccc(O)cc3)CN3CCC[C@H]3CN3C(=O)C(=O)NC[C@@H]3CC(C)C)C[C@@H]2Cc2ccccc2)cc1`, the activation is 2.35%. Turning to `CC(=O)Nc1ccc(C(=O)Nc2nc(-c3cc(C)n(Cc4ccccc4)c3C)cs2)cc1`, the activation was -0.51%. `CC(C)NC(=O)c1ccc(Sc2ccccc2)c([N+](=O)[O-])c1`: the activation is 14.4% (active). For `CCSc1nc(O)c(C(c2cccc(OC)c2)c2c(O)nc(SCC)[nH]c2=O)c(=O)[nH]1`, the activation was 1.15%. With `Cc1c(NC(=O)C(=O)N/N=C/c2cccs2)c(=O)n(-c2ccccc2)n1C`, the activation was -1.22%. On to `O=C(CSc1n[nH]c(-c2cccnc2)n1)Nc1ccc(Cl)cc1`, for which the activation was -0.75%. `Cn1c2ccccc2c(=O)c2c(=O)n(Cc3ccco3)c(COc3ccccc3)nc21`: the activation was -1.02%. Regarding `Cc1ccc(C(=O)Nc2c(C#N)c(C)c(C)n2Cc2ccccc2)cc1`, the activation was 0.67%. Regarding `COc1ccc(-c2nn(-c3ccccc3)cc2/C=C\C(=O)N2CCOCC2)cc1[N+](=O)[O-]`, the activation was -1.35%.

Regarding `CCOC(=O)c1cc(-c2ccc(Cl)s2)nc2c1c(C)nn2C`, the activation was 15.8% (active). The same measure for `CSc1sc(C(=O)NNC(=O)c2ccc(Cl)cc2)c2c1C=CCC2`: -0.42%. Take `Cc1ccc(SCC(=O)c2sc(-c3ccccc3)nc2C)cc1`: the activation was 4.57%. Regarding `O=C(CN1CCOCC1)Nc1c(Cl)cc(Cl)cc1Cl`, the activation was -1.15%. The same measure for `C(=N\n1cnnc1)/c1cccnc1`: 9.82% (active).

For `COCCn1c(SCC(=O)N2CCCCCC2)nc2c(c1=O)SCC2`, the activation is 0.25%. With `O=C1CCN(CCc2ccccc2)CCN1CCOc1ccccc1`, the activation is 0.26%. On to `CCOC(=O)c1c(NC(=O)c2ccc(Br)o2)sc2c1CCCC2`, for which the activation is 12.3% (active). The same measure for `COc1ccc(C(=O)N2CCCC(C(=O)c3ccccc3OC)C2)cc1OC` (stereo not drawn): -0.18%; for `O=C(NCc1ccc(Cl)cc1)C1CCN(S(=O)(=O)c2cccs2)CC1`: -1.39%.

On to `CCOC(=O)CCc1c(C)c2ccc(OCc3nn[nH]n3)c(C)c2oc1=O`, for which the activation was 3.81%. `O=C(O)CSc1nccc2ccccc12`: the activation was -2.92%. The same measure for `CCOCCn1c(-c2ccccc2)nc2ccccc21`: 0.16%; for `CCCCCc1ccc(-c2ccc(OCC)cc2)nc1`: 1.61%; for `COC(=O)c1cnn2c(C(F)(F)F)cc(-c3ccco3)nc12`: 10.2% (active). The same measure for `N#Cc1ccc(/C=C2\CCn3c2nc2cc(C(=O)O)ccc2c3=O)cc1`: -0.49%; for `CC(=O)Oc1ccccc1C1=NN(C(C)=O)C(c2ccccc2)C1` (stereo not drawn): 1.26%. For `CCOC(=O)Cc1csc(NC(=O)COc2ccc3c(C)cc(=O)oc3c2)n1`, the activation is -0.4%. For `CC(=O)c1ccc2c(c1)OCCOCCOc1ccc(C(C)=O)cc1OCCOCCO2`, the activation is 1.09%. `CC(NC(=O)C(C)(C)C)C(c1cccs1)N1CCN(Cc2ccccc2)CC1` (stereo not drawn): the activation was -0.04%.

In the case of `CC1Cc2ccccc2N1S(=O)(=O)c1cccc(C(=O)OCC(=O)N2CCOCC2)c1` (stereo not drawn), the activation is 2.01%. As for `CCOc1ccc(CN2CCN(Cc3ccon3)CC2CCO)cc1` (stereo not drawn), the activation is 7.67%.

Consider `CCOC(=O)c1c(-c2ccccc2)oc2ccc(OCC(N)=O)cc12`, for which the activation was 10% (active). Take `O=S1(=O)CCOC[C@H](CC2CCCCC2)N1Cc1ccc(F)cc1`: the activation was 0.81%.

As to `CC(=O)C[C@@H]1OC[C@H](C)N1S(=O)(=O)c1ccc(C)cc1`, the activation is 1.64%. Take `NC(=O)C1(Nc2ccccc2Cl)CCCC1`: the activation was -2.76%. The same measure for `COc1ccc(C(CNC(=O)c2ccc(S(=O)(=O)Nc3ccccc3C)cc2)N2CCOCC2)cc1` (stereo not drawn): 0.05%; for `CCc1cc2c(NC(Cc3ccccc3)C(=O)O)ncnc2s1` (stereo not drawn): 0.89%. As to `CCOc1ccccc1NC(=O)COc1ccc(S(=O)(=O)N2CCCC2)cc1`, the activation is 15.6% (active). Turning to `CC(C)Cn1c(N)c(C(=O)COC(=O)C2CCCN2C(=O)c2cccs2)c(=O)n(C)c1=O` (stereo not drawn), the activation was -0.78%. `N#Cc1cccc(CN2CCC(=O)N(CCO)CC2)c1`: the activation is 14.7% (active). The same measure for `Cc1cccc(NC(=O)c2cccc(C(F)(F)F)c2)c1`: 0.86%; for `O=C(c1ccc(Cl)c(Cl)c1)N1CCCC1`: 4.23%. The same measure for `Cc1ccsc1C(=O)OCC(=O)NCCc1ccccc1`: 2.82%; for `O=C(O/N=C(/c1ccccc1)c1ccncc1)c1ccccc1[N+](=O)[O-]`: -1%. Regarding `CC(C)(C)OC(=O)N/N=C/c1cn(-c2ccccc2)nc1-c1cccnc1`, the activation is -1.28%. For `COc1ccc(N2c3ccccc3CN(Cc3ccccc3)[C@@H](C)[C@H]2Cc2ccc(-c3ccccc3)cc2)cc1`, the activation is -1.66%. Consider `COc1cc(C(C)=O)ccc1OC(C)C(=O)Nc1ccc(S(=O)(=O)N2CCCC2)cc1` (stereo not drawn), for which the activation was 10% (active). Turning to `Cc1nc(N2CCOCC2)sc1C(=O)NN`, the activation is -0.39%. The same measure for `O=C1NC(=Nc2ccc(Cl)cc2)SC1Cc1cccc(Cl)c1Cl` (stereo not drawn): -2.63%; for `O=C(Nc1cc(Cl)cc(Cl)c1)OCCN1CCCC12CCC(c1ccccc1)CC2` (stereo not drawn): 1.93%. As to `CC(=O)c1c(C)[nH]c(C(=O)COc2ccc3c(C)cc(=O)oc3c2)c1C`, the activation was 11.5% (active). Turning to `Nc1ccc2c(c1)C(O)c1ccc(Cl)cc1-2` (stereo not drawn), the activation was -0.84%. `O=C(CCC(=O)c1cccs1)NCc1ccccc1`: the activation was 9.7% (active). As to `COc1c(C)cc(C(O)c2ncc(-c3cccc(C(F)(F)F)c3)[nH]2)cc1C` (stereo not drawn), the activation is -1.28%. In the case of `COc1ccccc1CC(=O)Nc1ccc(S(=O)(=O)N2CCCC2)cc1`, the activation is 1%. For `O=c1ccnc(Nc2ccc(Cl)cc2)[nH]1`, the activation is 1.51%. With `C=CCOc1ccc(/C=C2\SC(=S)N(CCC(=O)O)C2=O)cc1`, the activation was 0.39%. For the molecule `CC(C)(C)C1CCC(OC(=O)CCC(=O)Nc2ccccc2)CC1` (stereo not drawn), the activation is 20.6% (active). Consider `CCOc1ccc(C(=O)NCC(=O)N2CCN(c3ccc(C(F)(F)F)cn3)CC2)cc1`, for which the activation was 0.73%.

Consider `COc1ccc(CCNC(=O)C(Sc2ccccn2)c2ccccc2)cc1OC` (stereo not drawn), for which the activation was 1%. Take `Cc1ccc(NC(=S)NCc2ccccc2Cl)c(C)c1`: the activation was 0.72%. As to `Cc1ccccc1Nc1c([N+](=O)[O-])ccc2nonc12`, the activation is -2.33%. The same measure for `CCC(C)NCCOCCOc1ccc(Br)cc1C` (stereo not drawn): 4.02%; for `CCC(C)C(=O)Nc1cc([N+](=O)[O-])ccc1Cl` (stereo not drawn): 0.38%; for `C/C(CC(=O)Nc1ccc(N(C)C)cc1)=N\NC(=O)c1ccccc1F`: 15.4% (active). The same measure for `COc1ccccc1C(=O)NC(=S)Nc1ccccc1N1CCCCC1`: 1.44%. With `CCOC(=O)c1c(C)c(C(=O)NCCc2ccc(S(N)(=O)=O)cc2)c(C)n1CC`, the activation is -1.43%.

With `O=C(N/N=C/c1cccnc1)c1cc2ccccc2cc1O`, the activation was -0.26%.
